Assay [1] can be described thus: A CellTox Green Cytotoxicity Assay to monitor cytotoxicity in HepG2 cells - 8 hour (AID 1224890). Also: nearly all actives have a fitted effect of over 45% in size. Also: potency is read from the fitted curve at half-maximal effect. Put shortly: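 Nonlytic assay: viable cells exclude the dye, so fluorescence scales with cell death. HepG2 at 600 cells/well, compounds added after 5 h, signal read across 40 h.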
A short description of assay [2]: qHTS assay to identify small molecule antagonists of the estrogen receptor alpha (ER-alpha) signaling pathway using the BG1 cell line in the presence of 0.1 nM 17-beta-estradiol - cell viability counter screen (AID 1259241). Also: nearly all actives have a fitted effect of over 40% in size. Put shortly:
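VM7Luc4E2 cells (endogenous full-length ER-alpha, 4xERE-luciferase), cultured 5 days in charcoal-stripped serum, exposed to compounds with 0.1 nM 17beta-estradiol (final) for 22 hr at 37C. Viability read in same wells as live-cell protease fluorescence after 30 min.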
(In general: Quantitative high-throughput screening tests each substance at several concentrations.)

Assay [3] in a line: qHTS assay to identify small molecule antagonists of the androgen receptor (AR) signaling pathway using the MDA cell line in the presence of 0.5 nM R1881 - cell viability counter screen (AID 1259242). Also: nearly all actives have a fitted effect of over 45% in size. Put shortly: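 R1881 at 0.5 nM final stimulated MDA-kb2 cells during 16 hr compound treatment at 37C. Cytotoxicity read: CellTiter-Fluor fluorescence after 30 min.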
The target of assay [4] is Estrogen receptor (Homo sapiens) (UniProt P03372). In words: qHTS assay to identify small molecule antagonists of the estrogen receptor alpha (ER-alpha) signaling pathway using the BG1 cell line in the presence of 0.1 nM 17-beta-estradiol (AID 1259244). Also: nearly all actives have a fitted effect of over 50% in size. An outline of the steps:
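VM7Luc4E2; 4xERE-luciferase; 0.1 nM E2 final; 22 h co-incubation, 37C; ONE-Glo luminescence after 30 min at room temperature.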

The nature of assay [5]: qHTS assay to identify small molecule HDAC inhibitors (AID 1259364). Also: potency is read from the fitted curve at half-maximal effect.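 Also: wild-type HCT-116 cells with endogenous class I/II HDAC activity; nearly all actives have a fitted effect of over 45% in size.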 Put shortly:
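Relative class I and II HDAC activity is taken from the luminogenic signal in HCT-116 cells, with compound exposure 2 hr and reagent development 30 min at room temperature.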

Assay [6] in a line: qHTS assay to identify small molecule HDAC inhibitors - cell viability counter screen (AID 1259365). Also: series mostly up to about 92 µM; nearly all actives have a fitted effect of over 50% in size. An outline of the steps: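 Wild-type HCT-116 cells, 1,500/well, cultured overnight, then compound-treated 2 h at 37 C. Viability measured as ATP luminescence with CellTiter-Glo after 30 min at room temperature.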
The nature of assay [7]: qHTS assay to identify small molecule agonists of the sonic hedgehog signaling (Shh) pathway - cell viability counter screen (AID 1259366). Also: nearly all actives have a fitted effect of over 50% in size. An outline of the steps:
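NIH/3T3-derived Gli1-Luc reporter cells, 2,000 per well, received compound after 4 h and were treated about 23 h at 37C. Viability measured in the same wells by CellTiter-Fluor fluorescence after 1 h.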

The nature of assay [8]: qHTS assay to identify small molecule antagonists of the sonic hedgehog signaling (Shh) pathway - cell viability counter screen (AID 1259367). Also: nearly all actives have a fitted effect of over 55% in size. Put shortly:
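After a 4 hr settling period, 3T3 Gli1-Luc cells were treated with DMSO-dissolved chemicals and conditioned medium, kept 24 hr at 37C in 5% CO2, and assayed for viability by CellTiter-Fluor fluorescence following 1 hr reagent incubation.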

Assay [9] in a line: qHTS assay to identify small molecule agonists of the sonic hedgehog signaling (Shh) pathway (AID 1259368; calls by dose curve;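 also: NIH/3T3-derived 3T3Gli1-Luc cells carrying a stable Gli1-driven firefly luciferase reporter; series mostly up to about 92 µM; nearly all actives have a fitted effect of over 15% in size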). An outline of the steps:
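Mouse fibroblast (NIH/3T3) reporter cells with stably integrated Gli1-Luc were treated 24 hr with compound; firefly luciferase luminescence served as the read-out.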

Assay [10] in a line: qHTS assay to identify small molecule antagonists of the sonic hedgehog signaling (Shh) pathway (AID 1259369; calls by dose curve; also: nearly all actives have a fitted effect of over 45% in size). An outline of the steps: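 Conditioned medium drives Shh signalling in 3T3Gli1-Luc cells; compounds in DMSO co-applied, 24hr at 37 C, then luciferase luminescence.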
Assay [11] addresses Estrogen receptor beta (Homo sapiens) (UniProt Q92731). In words: qHTS assay to identify small molecule agonists of the estrogen receptor beta (ER-beta) signaling pathway (AID 1259377; active = well fitted activation curve with a large enough effect in the signal ratio in the repeat runs, not every such curve was filed as active; the % refers to the signal ratio). Put shortly:
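ER-beta-UAS-bla HEK293T cells in medium with 2% charcoal-stripped FBS were exposed to compounds for 16 h at 37C. Beta-lactamase reporter activity was read as fluorescence after 2 h with LiveBLAzer B/G FRET substrate at room temperature.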

For assay [12] the target is unchanged. In words: qHTS assay to identify small molecule antagonists of the estrogen receptor beta (ER-beta) signaling pathway (AID 1259378; active = well fitted inhibition curve with a large enough effect in the signal ratio in the repeat runs, not every such curve was filed as active; the % refers to the signal ratio). An outline of the steps:
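ER-beta-UAS-bla HEK293T (GripTite) cells in 2% charcoal-stripped FBS medium were preincubated 6 hr at 37C, dosed with compound, then stimulated with 1 nM E2 (final) for 16 hr; beta-lactamase reporter read by B/G FRET fluorescence after 2 hr substrate loading.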

A short description of assay [13]: qHTS assay to identify small molecule agonists of the androgen receptor (AR) signaling pathway in the presence of an antagonist - cell viability counter screen (AID 1259379).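 Also: MDA-kb2 human breast cancer cells carrying an MMTV luciferase reporter; series mostly up to about 92 µM; nearly all actives have a fitted effect of over 25% in size.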 An outline of the steps: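 A CellTiter-Fluor read-out measured viability of MDA-kb2 reporter cells (MMTV promoter with AR and GR response elements). Treatment: nilutamide 3.0uM final with compounds at 15 concentrations, 16 hr, 37C, 0% CO2.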

A short description of assay [14]: qHTS assay to identify small molecule agonists of the estrogen receptor beta (ER-beta) signaling pathway - cell viability counter screen (AID 1259380). Also: nearly all actives have a fitted effect of over 30% in size. Also: potency is read from the fitted curve at half-maximal effect. An outline of the steps:
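Cells used were ER-beta-UAS-bla HEK293T in medium with 2% charcoal-stripped FBS. They were treated for 16 hr at 37C. Viability came from CellTiter-Glo luminescence.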

A short description of assay [15]: qHTS assay to identify small molecule antagonists of the estrogen receptor beta (ER-beta) signaling pathway - cell viability counter screen (AID 1259382). Also: series mostly up to about 92 µM; nearly all actives have a fitted effect of over 55% in size. Put shortly:
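Agonist-stimulated (1nM E2) ER-beta-UAS-bla HEK293T cells are incubated with library compounds for 16 hr at 37C. Cell viability is then assessed in the reporter-assay wells by adding CellTiter-Glo and reading luminescence after 30 min.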

Assay [16] deals with Estrogen receptor (Homo sapiens) (UniProt P03372). In words: qHTS assay to identify small molecule agonists of the estrogen receptor alpha (ER-alpha) signaling pathway in the presence of an antagonist (AID 1259383; calls by dose curve; also: top concentration of the series differs between compounds; nearly all actives have a fitted effect of over 15% in size). An outline of the steps:
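Using VM7Luc4E2 cells seeded 24hr before treatment, antagonist ICI-182,780 (10.0nM final) was added, followed by compounds at 15 concentrations. Plates incubated 22hr; ONE-Glo luminescence quantified reporter activity.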

Assay [17] is described as follows: qHTS assay to identify small molecule agonists or antagonists of the thyroid stimulating hormone receptor (TSHR) signaling pathway - wild type cell line counter screen (AID 1259384; calls by dose curve). An outline of the steps:
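Wild-type HEK293 cells were plated 18 h at 37 C/5% CO2, pin-dosed with compound plus Ro20-1724 medium, held 30 min at room temperature, then given cAMP-d2 and anti-cAMP-cryptate; fluorescence was read after 1 h. Fifteen concentrations, triplicate.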

A short description of assay [18]: qHTS assay to identify small molecule phospholipidosis (PLD) inducers (AID 1259344; active = well fitted curve in the direction sought with a large enough effect; an effect the other way counts as inactive or inconclusive). An outline of the steps: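 HepG2 cells grown on collagen I take up LipidTOX Red while exposed to compound for 24 h; after fixation they are imaged at 20x and pit metrics are extracted.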

Unmarked numbers belong to inactive results. Inconclusive results are not listed. The source made the active and inactive calls. Unless noted, calls follow the shape of the dose curve; as a rule, active = well fitted curve in the direction sought with a large enough effect in the repeat runs; inconclusive = weak or mixed curves; inactive = no such curve, though single readings can be large; an effect the other way counts as inactive or inconclusive.

Estrogen receptor beta (Homo sapiens), sequence (Q92731 whole entry, looked up): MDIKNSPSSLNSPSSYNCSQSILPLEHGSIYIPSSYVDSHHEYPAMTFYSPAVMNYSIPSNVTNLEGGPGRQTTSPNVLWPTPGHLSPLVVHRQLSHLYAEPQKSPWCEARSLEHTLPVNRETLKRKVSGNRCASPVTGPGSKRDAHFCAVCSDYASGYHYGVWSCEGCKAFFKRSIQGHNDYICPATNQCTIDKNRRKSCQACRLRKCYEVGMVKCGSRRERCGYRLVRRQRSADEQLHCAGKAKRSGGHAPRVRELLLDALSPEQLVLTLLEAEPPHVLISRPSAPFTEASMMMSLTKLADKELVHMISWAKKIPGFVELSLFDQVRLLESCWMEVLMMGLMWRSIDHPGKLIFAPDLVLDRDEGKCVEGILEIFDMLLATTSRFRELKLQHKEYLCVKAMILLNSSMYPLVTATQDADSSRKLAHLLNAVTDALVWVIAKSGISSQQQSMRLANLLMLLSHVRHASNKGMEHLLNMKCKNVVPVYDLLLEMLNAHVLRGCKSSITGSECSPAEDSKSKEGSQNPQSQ
Estrogen receptor (Homo sapiens), sequence (P03372 whole entry, looked up): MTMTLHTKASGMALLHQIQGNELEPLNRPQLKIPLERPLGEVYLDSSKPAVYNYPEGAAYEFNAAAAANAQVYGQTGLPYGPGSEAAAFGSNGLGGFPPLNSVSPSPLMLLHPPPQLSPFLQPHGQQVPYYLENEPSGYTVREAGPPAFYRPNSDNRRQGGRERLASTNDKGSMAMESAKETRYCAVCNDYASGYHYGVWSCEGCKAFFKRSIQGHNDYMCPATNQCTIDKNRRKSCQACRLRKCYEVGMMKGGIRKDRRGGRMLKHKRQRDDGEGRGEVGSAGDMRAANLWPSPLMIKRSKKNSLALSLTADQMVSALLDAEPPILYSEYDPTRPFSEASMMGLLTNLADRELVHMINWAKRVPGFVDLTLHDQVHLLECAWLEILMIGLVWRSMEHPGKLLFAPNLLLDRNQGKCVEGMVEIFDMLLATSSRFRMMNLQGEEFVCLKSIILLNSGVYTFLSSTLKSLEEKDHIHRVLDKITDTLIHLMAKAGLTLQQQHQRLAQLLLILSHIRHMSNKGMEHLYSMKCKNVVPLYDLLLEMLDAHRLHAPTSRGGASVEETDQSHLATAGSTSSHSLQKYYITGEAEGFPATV

On to `CCOC(=O)NCCC[Si](OCC)(OCC)OCC`, for which the Potency entry in assay [1], in assay [2], in assay [4], in [5], in [7] and in [8] was “inactive” throughout. The Potency entry in [9], in assay [10], in assay [12], in assay [13], in assay [14] and in assay [16] was “inactive” each time. For the same compound, the outcome in assay [3], in assay [6], in [11], in assay [15] and in assay [17] was inactive.
Turning to `CC1(C)O[C@@H]2C[C@H]3[C@@H]4CCC5=CC(=O)CC[C@]5(C)[C@@]4(F)[C@@H](O)C[C@]3(C)[C@]2(C(=O)CCl)O1`, the Potency entry in [1], in assay [2], in assay [4], in assay [5], in assay [8] and in [13] was “inactive” each time. Also, in assay [16], the Potency entry was “inactive”. The result in [3], in assay [18], in assay [6], in assay [11] and in assay [17] was inactive.
Consider `CC(C)(C)C1CCCCC1=O` (stereo not given), for which the Potency result in [1], in [2], in assay [4], in assay [5], in assay [7] and in assay [9] was “inactive” in each case. For the same compound, the Potency entry in assay [10], in assay [12], in assay [13] and in assay [16] was “inactive” throughout. For the same compound, the result in assay [3], in assay [6] and in assay [11] was inactive.
As for `CC(C)C1=CC2=CC[C@@H]3[C@](C)(CCC[C@@]3(C)C(=O)O)[C@H]2CC1`, the Potency entry in assay [1], in assay [2], in assay [4], in assay [5], in assay [7] and in [9] was “inactive” each time. Besides, the Potency result in assay [10], in [13] and in assay [16] was “inactive” throughout. The outcome in assay [3], in assay [18], in assay [6] and in assay [15] was inactive.
On to `CCCCCCCCCCCCOCCOS(=O)(=O)O`, for which the figures for the Potency in assay [1] and in [14] were 54.9 µM (active) and 48.6 µM (active), respectively. Further, the Potency result in [2], in [4], in assay [5], in assay [7], in assay [10] and in [13] was “inactive” throughout. For the same compound, the Potency result in assay [16] was “inactive”. For the same compound, the outcome in assay [3], in assay [6] and in assay [17] was inactive.
As to `OCC(CBr)(CBr)CBr`, the Potency result in [1], in [2], in [4], in assay [7], in assay [8] and in [9] was “inactive” in each case. Besides, the Potency entry in assay [13], in [14] and in assay [16] was “inactive” throughout. Moreover, the outcome in assay [3], in assay [6], in assay [15] and in [17] was inactive.
With `CCOc1ccc2nc(N)sc2c1`, the Potency result in assay [1], in assay [2], in [4], in assay [7], in assay [8] and in assay [9] was “inactive” each time. The Potency result in [10], in assay [13] and in assay [16] was “inactive” throughout. The result in assay [3], in [6], in assay [15] and in assay [17] was inactive. Further, in assay [5], the Potency was 24.1 µM (active).
Consider `Cc1c(-c2ccccc2)oc2c(C(=O)OCCN3CCCCC3)cccc2c1=O`, for which the Potency entry in [1], in assay [2], in assay [4], in assay [5], in [7] and in [8] was “inactive” in each case. The Potency result in assay [9], in assay [13], in assay [14] and in assay [16] was “inactive” throughout. Also, the outcome in [3], in assay [18], in assay [6], in assay [11], in assay [15] and in assay [17] was inactive.
`CC(C)C(=O)OC/C=C/c1ccccc1`: the Potency entry in [1], in [2], in [4], in assay [5], in assay [7] and in assay [8] was “inactive” each time. In addition, the Potency result in assay [10], in assay [12], in assay [13] and in assay [16] was “inactive” in each case. In addition, the result in [3], in assay [6], in assay [11], in [15] and in assay [17] was inactive.
